Where “and” joins values, the source holds several entries; their conditions need not be identical. Equal values may be shown once. Records with an inconclusive call do not appear. A call without a number means that no potency is given here. The source holds several records for some structures; these can differ, active in one and inactive in another. Calls of active or inactive are those of the source. The call rests on the fitted dose curve; in most records, active means well fitted cell-killing curve with a large enough effect in the repeat runs; inconclusive means weak or mixed curves; inactive means flat fitted curve, though single readings scatter. Starred links: 1 amine or outer side, 2 acyl side, 3 side chain; linkers in the order of their positions; H or OH if unused. Positions of bridges follow the written chain, without caps; N, C: chain ends. Non-standard residues stand in square brackets, D forms with d. Residues, ends and D or L forms follow the SMILES beside them. Chains are numbered I, II in the order given. Actinocin(9to1) = Cc1c2oc3c(C)ccc(C(=O)[*:1])c3nc-2c(C(=O)[*:2])c(N)c1=O; NMeV = CN[C@H](C(=O)O)C(C)C; Sar = CNCC(=O)O
Experiment: qHTS RealTime-Glo MT Cell Viability Assay in HepG2 cells - 24 hour (AID 1224867); further: nearly all actives have a fitted effect of over 50% in size
Settings: RealTime-Glo luminescence; series mostly up to 76.8 µM
Description: U.S. Tox21 Program National Center for Advancing Translational Sciences [NCATS] NIH Chemical Genomics Center [NCGC] U.S. Environmental Protection Agency [EPA] National Institutes of Environmental Health Sciences [NIEHS] National Toxicology Program [NTP] U.S. Food and Drug Administration [FDA] Tox21 Assay Overview: Measure of cell viability is critical in the cell-base assay. Analysis of cell viability is necessary for the characterization of cell responses to cytotoxic drugs and environmental stress. A RealTime-Glo MT Cell Viability Assay to monitor cell viability in real time of continues cell culture during 40 hours of compound treatment was used to screen Tox21 10K library compounds in HepG2 cells. The RealTime-Glo MT Cell Viability Assay is a nonlytic, homogeneous, bioluminescent method to measure cell viability in real time using a simple, plate-based method. The assay involves adding NanoLuc luciferase and a cell-permeant prosubstrate to cells in culture. Viable cells reduce the proprietary prosubstrate to generate a substrate for NanoLuc luciferase. This substrate diffuses from cells into the surrounding culture medium, where it is rapidly used by the NanoLuc Enzyme to produce a luminescent signal. The signal correlates with the number of viable cells, making the assay well suited for cytotoxicity studies.
Tox21 Assay Protocol Summary: The mixture of HepG2 cell suspension and reagents were dispensed at 600cells/6 ul/well in 1536-well tissue culture treated black solid bottom plates using a Multidrop dispenser. After the assay plates were incubated at a 37 C/5% CO2 incubator for 5 hours, 23 nL of compounds dissolved in DMSO, positive and negative controls was transferred to the assay plate by a pintool work station. The plates were incubated at 37 C for 40 hours. The luminescence intensity were measured at 0h, 8h, 16h, 24h, 32h and 40h time points using ViewLux plate reader during compound treatment.
Potency means the concentration at half of the fitted maximal effect.

| SMILES | Potency | activity change, negative = cytotoxicity |
| --- | --- | --- |
| CC(C)(c1ccccc1)c1ccc(Nc2ccc(C(C)(C)c3ccccc3)cc2)cc1 | inactive | – |
| NC12CC3CC(CC(C3)C1)C2 | inactive | – |
| c1cnc2cc3c(cc2n1)C1CNCC3C1 | inactive | – |
| CCCNC(C)C(=O)Nc1ccccc1C (stereo not given) | inactive | – |
| CCCCOCCOC(=O)c1ccccc1C(=O)OCCOCCCC | inactive | – |
| COC(=O)/C=C/c1ccccc1 | inactive | – |
| C=CS(=O)(=O)O | inactive | – |
| CCCCCCCCCCCCCCCCCl | – | 5.56% [at 15.8 µM] (inactive) |
| COc1cc(C(=S)N2CCOCC2)ccc1O | inactive | – |
| [Cl][In]([Cl])[Cl] | inactive | – |
| Cc1c2oc3c(C)ccc(C(=O)N[C@@H]4C(=O)N[C@H](C(C)C)C(=O)N5CCC[C@H]5C(=O)N(C)CC(=O)N(C)[C@@H](C(C)C)C(=O)O[C@@H]4C)c3nc-2c(C(=O)N[C@@H]2C(=O)N[C@H](C(C)C)C(=O)N3CCC[C@H]3C(=O)N(C)CC(=O)N(C)[C@@H](C(C)C)C(=O)O[C@@H]2C)c(N)c1=O (I: T[dV]P[Sar][NMeV] / II: T[dV]P[Sar][NMeV]; ester I:1-I:C, II:1-II:C; linker I:N-II:N via Actinocin(9to1)) | 8.47 µM (active) and 2.68 µM (active) | – |
| CC(C)(C)c1cc(C(C)(C)C)c(O)c(C(C)(C)C)c1 | inactive | – |
| CC(C)C(=O)c1c(C(C)C)nn2ccccc12 | inactive | – |
| Cc1ccc(-c2cc(C(F)(F)F)nn2-c2ccc(S(N)(=O)=O)cc2)cc1 | 48.8 µM (active) and 49 µM (active) | – |
| O=C(O)c1cccc(C(=O)O)c1 | inactive | – |
| O=C1CC2(CCCC2)CC(=O)N1CCCCN1CCN(c2ncccn2)CC1 | inactive | – |
| O=Cc1ccc(Cl)cc1 | inactive | – |
| CCN(CC)C(=S)SSC(=S)N(CC)CC | 436 nM (active) and 398 nM (active) and inactive | – |
| Cc1cc(C(C)(C)C)c(O)c(C(C)(C)C)c1 | inactive | – |
| CCCN[C@H]1CCc2nc(N)sc2C1 | inactive | – |

| SMILES | Potency | activity change, negative = cytotoxicity |
| --- | --- | --- |
| COc1ccc(Cc2cnc(N)nc2N)cc1OC | inactive | – |
| c1ccc2n[nH]nc2c1 | inactive | – |
| CC(=O)OCC1=C(C(=O)O)N2C(=O)[C@@H](NC(=O)Cc3cccs3)[C@H]2SC1 | inactive | – |
| COc1ccc(COC(C)=O)cc1 | inactive | – |
| Cc1occc(=O)c1OC(=O)C(C)C | inactive | – |
| CN(C)c1ccc2nc3ccc(=[N+](C)C)cc-3sc2c1 | 16.7 µM (active) and 12.3 µM (active) and 19 µM (active) | – |
| COC(=O)c1cccc(C(=O)OC)c1 | inactive | – |
| Cc1ccnc2c1NC(=O)c1cccnc1N2C1CC1 | inactive | – |
| O=C(Cl)c1cccc(C(=O)Cl)c1 | inactive | – |
| O=C(Oc1ccccc1)c1ccccc1O | inactive | – |
| CC(=O)OCCOCCOCCOC(C)=O | inactive | – |
| COc1ccc(CCN2CCC(Nc3nc4ccccc4n3Cc3ccc(F)cc3)CC2)cc1 | 17.8 µM (active) and 13.4 µM (active) | – |
| C=C(C)C(=O)O | inactive | – |
| Cc1cc(OCCOCC[N+](C)(C)Cc2ccccc2)ccc1C(C)(C)CC(C)(C)C | 15.4 µM (active) and 10.7 µM (active) | – |
| Clc1ccc2c(c1)C(N1CCNCC1)=Nc1ccccc1O2 | 54.9 µM (active) | – |
| O=C(O)c1cc(Cl)cc(Cl)c1 | inactive | – |
| NC(=Nc1ccccc1)Nc1ccccc1 | inactive | – |
| O=C(O)c1cn(-c2ccc(F)cc2)c2cc(N3CCNCC3)c(F)cc2c1=O | inactive | – |
| CCCCCCCCCCCCc1ccccc1O | inactive and 38.9 µM (active) | – |
| CCCCC(CC)COC(=O)CC(C(=O)OCC(CC)CCCC)S(=O)(=O)O (stereo not given) | inactive | – |
